Test [1] addresses Retinoic acid receptor RXR-alpha (Homo sapiens) (UniProt P19793). As to the kind of experiment: ATG_RXRa_TRANS: Attagene TRANS-FACTORIAL HepG2 Assay for human Retinoid X Receptor alpha (RXRa) (AID 2283012; active = hit-call score of the fitted dose curve at least 0.9, where 1 is the maximum). A digest of the protocol: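 Cells (HepG2) carried transiently transfected GAL4-responsive reporter units. Following a 24 h chemical incubation, reporter mRNA induction was read via RT-PCR fragment analysis; DMSO served as negative control and baseline.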

Test [2] has as its target human Thyroid Receptor alpha (THRa1), THRA (gene 7067) (UniProt P10827). As to the kind of experiment: ATG_THRa1_TRANS: Attagene TRANS-FACTORIAL HepG2 Assay for human Thyroid Receptor alpha (THRa1) (AID 2283014; active = hit-call score of the fitted dose curve at least 0.9, where 1 is the maximum). In short, it runs like this: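 Reporter transcript induction, read by capillary electrophoresis of 6-FAM-labelled RT-PCR products, reflects activity of a transfected THRa1-Gal4 fusion in HepG2 liver cells. Cells were dosed for 24 h; activity was fitted in the positive direction against DMSO.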

Read-out in test [3]: E-selectin (Homo sapiens) (UniProt P16581)
The test is described as follows: BSK_3C_Eselectin: BioMAP Diversity Plus: 3C Assay for Eselectin Biomarker Activity (AID 2283015).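 For outcome: cell surface E-selectin protein quantified by ELISA 24 h after dosing.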 The conditions noted are these: primary human endothelial cells (HUVEC); actives raise or lower the signal. A digest of the protocol: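 ELISA read-out of E-selectin on endothelial monolayers after 24 h chemical treatment. Human umbilical vein primary cells served as the system, with DMSO defining baseline activity for bidirectional fitting.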

Read-out in test [4]: Interleukin-1 alpha (IL1a), IL1A (gene 3552)
The test is described as follows: BSK_BE3C_IL1a: BioMAP Diversity Plus: BE3C Assay for Interleukin-1 alpha (IL1a) Biomarker Activity (AID 2283016). Conditions: primary human bronchial epithelial cells; actives raise or lower the signal. In short, it runs like this: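 Cultures of primary human bronchial epithelial cells receive test chemical. After 24 h, IL-1a is quantified by ELISA, while parallel wells are fixed in TCA and SRB-stained for total protein. Changes in either direction are fitted relative to DMSO.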

Read-out in test [5]: Monocyte Chemoattractant Protein-1 (MCP1), CCL2 (gene 6347)
The test is described as follows: BSK_3C_MCP1: BioMAP Diversity Plus: 3C Assay for Monocyte Chemoattractant Protein-1 (MCP1) Biomarker Activity (AID 2283017). The conditions noted are these: primary human endothelial cells (HUVEC); actives raise or lower the signal. In short, it runs like this: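 ELISA read-out of MCP-1 from human umbilical vein endothelial cell cultures harvested 24 h post-dosing. Gain or loss of signal was fitted relative to DMSO.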

Read-out in test [6]: Monocyte Chemoattractant Protein-1 (MCP1), CCL2 (gene 6347)
The test is described as follows: BSK_4H_MCP1: BioMAP Diversity Plus: 4H Assay for Monocyte Chemoattractant Protein-1 (MCP1) Biomarker Activity (AID 2283018). The conditions noted are these: primary human endothelial cells (HUVEC); actives raise or lower the signal. In short, it runs like this:
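Readout: MCP-1 ELISA on compound-treated HUVEC, sampled 24 h post-dosing. Baseline and negative control DMSO; bidirectional fit. Overt toxicity checked alongside by sulforhodamine B protein staining at time of biomarker measurement.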

Read-out in test [7]: Human Leukocyte Antigen - DR isotype (HLADR), HLA-DRA (gene 3122)
As to the kind of experiment: BSK_3C_HLADR: BioMAP Diversity Plus: 3C Assay for Human Leukocyte Antigen - DR isotype (HLADR) Biomarker Activity (AID 2283019).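 For outcome: ELISA of cell-surface HLA-DR on HUVEC 24 h after dosing.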 Conditions: primary human endothelial cells (HUVEC); actives raise or lower the signal. A digest of the protocol:
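ELISA readout of surface HLA-DR on human umbilical vein endothelium, taken 24 h after chemical treatment. Gain- and loss-of-signal were both fitted relative to DMSO.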

Read-out in test [8]: Interleukin-8 (IL8), CXCL8 (gene 3576)
The test is described as follows: BSK_3C_IL8: BioMAP Diversity Plus: 3C Assay for Interleukin-8 (IL8) Biomarker Activity (AID 2283020). The conditions noted are these: primary human endothelial cells (HUVEC); actives raise or lower the signal. A digest of the protocol: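 Human vascular endothelial cells (umbilical vein) in the 3C system; IL-8 level detected by ELISA at 24 h post-dose, with DMSO as baseline.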

Read-out in test [9]: Monokine induced gamma interferon (MIG), CXCL9 (gene 4283)
As to the kind of experiment: BSK_3C_MIG: BioMAP Diversity Plus: 3C Assay for Monokine induced gamma interferon (MIG) Biomarker Activity (AID 2283021).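 For AC50: MIG protein level measured by immunoassay in the treated endothelial cultures.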 Conditions: primary human endothelial cells (HUVEC); actives raise or lower the signal. In short, it runs like this: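 After 24 h of treatment, human umbilical vein endothelial cultures (3C system) had their MIG biomarker level determined by ELISA, with DMSO serving as negative control.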

Test [10] concerns the target human Vitamin D Receptor (VDR), VDR (gene 7421) (UniProt P11473). The test is described as follows: ATG_VDR_TRANS: Attagene TRANS-FACTORIAL HepG2 Assay for human Vitamin D Receptor (VDR) (AID 2283022; active = hit-call score of the fitted dose curve at least 0.9, where 1 is the maximum). In short, it runs like this: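 Steps: transfect HepG2 with GAL4-UAS-driven reporter constructs; dose compounds 24 h; isolate RNA, reverse-transcribe, PCR-amplify with 6-FAM-labelled primer extension and HpaI digestion; quantify fragments by capillary electrophoresis relative to DMSO.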

Test [11] is described as follows: BSK_3C_SRB: Viability Assessment in the BioMAP Diversity Plus: 3C Assay (AID 2283023).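 Note: fitted both ways against DMSO so a hit may be signal rise or drop.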 The conditions noted are these: primary human endothelial cells (HUVEC). A digest of the protocol: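 Absorbance at 560 nm of sulforhodamine B-stained (0.1%) total protein served as a cytotoxicity readout in human umbilical vein endothelial cells, 24 h after chemical treatment. Signal was fitted bidirectionally relative to DMSO.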

Read-out in test [12]: Matrix Metallopeptidase 1 (MMP1), MMP1 (gene 4312)
As to the kind of experiment: BSK_BE3C_MMP1: BioMAP Diversity Plus: BE3C Assay for Matrix Metallopeptidase 1 (MMP1) Biomarker Activity (AID 2283024). The conditions noted are these: primary human bronchial epithelial cells; actives raise or lower the signal. A digest of the protocol:
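Dose cells, wait 24 h, run MMP1 ELISA; cells are human bronchial epithelial primaries. Both increases and decreases relative to DMSO counted.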

Read-out in test [13]: Pselectin, SELP (gene 6403)
As to the kind of experiment: BSK_4H_Pselectin: BioMAP Diversity Plus: 4H Assay for Pselectin Biomarker Activity (AID 2283026). Conditions: primary human endothelial cells (HUVEC); actives raise or lower the signal. A digest of the protocol: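 Human vascular endothelium from umbilical vein; P-selectin measured by ELISA at 24 h post-dose, with cytotoxicity checked by sulforhodamine B total-protein staining in parallel cultures (0.1% SRB after 10% TCA fixation, read at 560 nm).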

Test [14] can be described thus: BSK_4H_SRB: Viability Assessment in the BioMAP Diversity Plus: 4H Assay (AID 2283027).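 For AC50: curves fitted both ways versus DMSO so AC50 may be loss or gain.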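 Note: cells exposed to compound for 24 h before staining.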 The conditions noted are these: primary human endothelial cells (HUVEC). A digest of the protocol:
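Human umbilical vein endothelial cells, 24 h after chemical dosing; total protein measured by 0.1% sulforhodamine B staining after 10% TCA fixation, read at 560 nm. Bidirectional fitting against DMSO.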

Test [15] in a line: BSK_BE3C_SRB: Viability Assessment in the BioMAP Diversity Plus: BE3C Assay (AID 2283028). Conditions: primary human bronchial epithelial cells. A digest of the protocol:
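Cells (human bronchial epithelial, primary) are treated with chemicals, and after 24 h the parallel cultures are fixed in 10% TCA. These are then stained with 0.1% SRB and read at 560 nm. Gain or loss of signal is fitted relative to DMSO.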

Read-out in test [16]: Thrombomodulin, THBD (gene 7056)
As to the kind of experiment: BSK_3C_Thrombomodulin: BioMAP Diversity Plus: 3C Assay for Thrombomodulin Biomarker Activity (AID 2283029). Conditions: primary human endothelial cells (HUVEC); actives raise or lower the signal. A digest of the protocol: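 Thrombomodulin ELISA, human primary HUVEC, 24 h post-dose; data fitted in both directions relative to DMSO.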

Test [17] in a line: BSK_3C_Vis: BioMAP Diversity Plus: 3C Assay for Morphology Visualization (AID 2283025).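 For AC50: light microscopy image of cell morphology used as background control.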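 Note: fitted both ways so gain or loss versus DMSO counts.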 The conditions noted are these: primary human endothelial cells (HUVEC). A digest of the protocol: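 Endothelial cells from human umbilical vein were treated with test chemicals for 24 h and inspected by light microscopy for changes in cell conformation.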
For test [18], the target named is human Retinoid X Receptor beta (RXRb), RXRB (gene 6257) (UniProt P28702). As to the kind of experiment: ATG_RXRb_TRANS: Attagene TRANS-FACTORIAL HepG2 Assay for human Retinoid X Receptor beta (RXRb) (AID 2283013; active = hit-call score of the fitted dose curve at least 0.9, where 1 is the maximum). In short, it runs like this: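 Multiplexed TRANS reporter assay in HepG2; 24 h dosing; reporter mRNA by RT-PCR/CE fluorescence; gain-of-signal relative to DMSO.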
human Retinoid X Receptor beta (RXRb), RXRB (gene 6257), sequence (P28702 whole entry, looked up): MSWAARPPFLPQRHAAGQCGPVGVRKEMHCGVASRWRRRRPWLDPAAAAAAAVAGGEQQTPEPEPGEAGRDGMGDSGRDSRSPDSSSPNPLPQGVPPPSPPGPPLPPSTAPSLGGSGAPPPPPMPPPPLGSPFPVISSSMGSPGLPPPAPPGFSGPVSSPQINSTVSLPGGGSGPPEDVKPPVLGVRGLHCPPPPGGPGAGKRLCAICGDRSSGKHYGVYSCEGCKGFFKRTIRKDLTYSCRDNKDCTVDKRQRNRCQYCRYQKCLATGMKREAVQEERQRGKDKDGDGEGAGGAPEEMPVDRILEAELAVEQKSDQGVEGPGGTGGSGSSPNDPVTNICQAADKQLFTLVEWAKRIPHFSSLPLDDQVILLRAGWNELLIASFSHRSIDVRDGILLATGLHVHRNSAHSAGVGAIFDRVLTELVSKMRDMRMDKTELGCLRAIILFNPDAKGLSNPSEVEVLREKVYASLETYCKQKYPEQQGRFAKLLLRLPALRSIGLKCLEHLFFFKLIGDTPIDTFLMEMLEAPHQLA

Structures are written as SMILES. Inconclusive results are not listed. Some structures have more than one record in an assay (separate samples or runs), and their calls can disagree. Calls of active or inactive are those of the source. Rule for the calls, unless noted: active = hit-call score of the fitted dose curve at least 0.9, where 1 is the maximum; inactive = score below 0.9.

human Thyroid Receptor alpha (THRa1), THRA (gene 7067), sequence (P10827 whole entry, looked up, the tested form may be a part): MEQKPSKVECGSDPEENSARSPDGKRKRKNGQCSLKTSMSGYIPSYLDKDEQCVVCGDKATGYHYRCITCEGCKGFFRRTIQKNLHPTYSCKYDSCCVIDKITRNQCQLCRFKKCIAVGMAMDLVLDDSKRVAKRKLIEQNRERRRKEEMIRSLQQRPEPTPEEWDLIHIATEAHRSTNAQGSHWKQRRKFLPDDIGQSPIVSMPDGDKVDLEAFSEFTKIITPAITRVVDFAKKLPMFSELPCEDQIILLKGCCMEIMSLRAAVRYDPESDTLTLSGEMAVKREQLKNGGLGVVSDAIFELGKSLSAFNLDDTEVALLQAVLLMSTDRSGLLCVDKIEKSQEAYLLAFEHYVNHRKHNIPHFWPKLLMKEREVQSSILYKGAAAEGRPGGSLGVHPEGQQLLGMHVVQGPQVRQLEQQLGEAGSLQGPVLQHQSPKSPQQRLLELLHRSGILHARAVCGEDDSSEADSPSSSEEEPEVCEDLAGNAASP
human Vitamin D Receptor (VDR), VDR (gene 7421), sequence (P11473 whole entry, looked up, the tested form may be a part): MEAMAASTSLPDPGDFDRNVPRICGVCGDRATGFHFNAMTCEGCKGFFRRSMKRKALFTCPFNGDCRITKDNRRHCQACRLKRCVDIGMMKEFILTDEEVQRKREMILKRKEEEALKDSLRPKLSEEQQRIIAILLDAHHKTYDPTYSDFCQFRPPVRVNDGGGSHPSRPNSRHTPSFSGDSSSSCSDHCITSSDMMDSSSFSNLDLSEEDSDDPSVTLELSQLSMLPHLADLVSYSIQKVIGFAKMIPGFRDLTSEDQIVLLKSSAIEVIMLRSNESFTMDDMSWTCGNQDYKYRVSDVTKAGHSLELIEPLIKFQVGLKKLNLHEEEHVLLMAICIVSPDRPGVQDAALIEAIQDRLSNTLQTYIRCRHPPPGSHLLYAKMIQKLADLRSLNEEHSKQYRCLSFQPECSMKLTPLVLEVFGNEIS
Retinoic acid receptor RXR-alpha (Homo sapiens), sequence (P19793 whole entry, looked up, the tested form may be a part): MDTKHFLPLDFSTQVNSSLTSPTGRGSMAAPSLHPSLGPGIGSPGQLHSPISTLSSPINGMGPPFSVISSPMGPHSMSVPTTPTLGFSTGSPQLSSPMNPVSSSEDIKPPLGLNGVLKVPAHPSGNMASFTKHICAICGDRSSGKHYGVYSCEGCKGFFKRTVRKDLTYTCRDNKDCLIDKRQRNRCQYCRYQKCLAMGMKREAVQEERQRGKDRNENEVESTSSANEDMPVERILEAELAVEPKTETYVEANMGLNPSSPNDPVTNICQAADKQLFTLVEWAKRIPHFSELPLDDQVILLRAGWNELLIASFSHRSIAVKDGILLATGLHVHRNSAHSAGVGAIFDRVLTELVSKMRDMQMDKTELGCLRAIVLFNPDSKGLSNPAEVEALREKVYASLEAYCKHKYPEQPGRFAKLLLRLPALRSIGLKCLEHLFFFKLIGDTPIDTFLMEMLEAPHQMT
E-selectin (Homo sapiens), sequence (P16581 whole entry, looked up): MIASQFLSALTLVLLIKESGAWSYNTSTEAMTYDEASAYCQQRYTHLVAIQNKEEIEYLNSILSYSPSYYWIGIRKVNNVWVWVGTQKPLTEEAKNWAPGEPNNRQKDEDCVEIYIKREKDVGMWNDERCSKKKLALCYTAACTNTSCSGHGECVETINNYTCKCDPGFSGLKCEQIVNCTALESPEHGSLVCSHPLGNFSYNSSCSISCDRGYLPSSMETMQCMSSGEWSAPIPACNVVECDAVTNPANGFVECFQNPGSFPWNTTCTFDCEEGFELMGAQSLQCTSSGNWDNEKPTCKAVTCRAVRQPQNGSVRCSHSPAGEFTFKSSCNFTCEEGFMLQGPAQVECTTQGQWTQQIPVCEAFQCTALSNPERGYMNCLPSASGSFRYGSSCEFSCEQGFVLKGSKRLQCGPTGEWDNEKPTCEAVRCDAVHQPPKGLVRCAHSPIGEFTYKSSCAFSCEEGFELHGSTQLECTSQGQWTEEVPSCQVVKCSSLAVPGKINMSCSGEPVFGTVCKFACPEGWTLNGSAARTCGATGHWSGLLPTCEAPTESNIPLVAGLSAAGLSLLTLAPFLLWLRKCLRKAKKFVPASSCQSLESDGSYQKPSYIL

In the case of `O=C(O)C(F)(F)OC(F)(F)C(F)(F)OC(F)(F)F`, the compound was classed as inactive in test [1], in test [2], in [3], in test [4], in test [5] and in [6]. Besides, the outcome in test [7], in test [8], in [9], in test [10], in [11] and in [12] was inactive. For the same compound, the outcome in test [13], in [14], in test [15] and in test [16] was inactive.
As to `ClC1=C(Cl)C2(Cl)C3C(Cl)C(Cl)CC3C1(Cl)C2(Cl)Cl` (stereo unspecified), the outcome in test [1], in [2], in test [4], in test [10], in test [15] and in test [16] was inactive. The AC50 in test [3] was 29.7 µM (active); in test [6], 12.1 µM (active); in [7], 17.5 µM (active); in [8] it was 35.6 µM (active); in [9], 35.6 µM (active); in [11], 29.8 µM (active). Moreover, the AC50 was 14.4 µM (active) in [12], 37.3 µM (active) in test [17] and 29.6 µM (active) in test [14].
As to `CCCCC(CC)COC(=O)c1c(Br)c(Br)c(Br)c(Br)c1C(=O)OCC(CC)CCCC` (stereo unspecified), the compound was classed as inactive in test [1], in test [3], in [4], in test [5], in test [6] and in test [7]. In addition, the result in [8], in [9], in [10], in [11], in [12] and in test [17] was inactive. Further, the outcome in test [13], in test [14], in test [15] and in test [16] was inactive.
Turning to `CNC(=O)Oc1ccc(N(C)C)c(C)c1`, the compound was classed as inactive in [1].
`CCOP(=S)(OCC)SCS(=O)(=O)CC`: the call in [1], in test [2], in test [3], in test [4], in test [6] and in test [7] was inactive. Also, the result in test [8], in [9], in test [10], in test [11], in test [12] and in test [17] was inactive. The result in test [14], in test [15] and in test [16] was inactive.
As for `OCC(F)(F)OC(F)(F)C(F)(F)OC(F)(F)C(F)(F)OC(F)(F)CO`, the compound was called inactive in test [1], in [2], in test [3], in test [4], in test [6] and in test [7]. Further, the outcome in test [8], in test [9], in test [10], in test [11], in test [12] and in [13] was inactive. In addition, the result in test [14], in test [15] and in [16] was inactive. For the same compound, the AC50 in [6] was 16.2 µM (active); in test [11], 30 µM (active); in test [12], 39.8 µM (active); in test [14], 30 µM (active).
Consider `CCCCc1ccccc1`, for which the call in [1], in [2], in test [3], in test [4], in test [6] and in [7] was inactive. In addition, the outcome in [8], in [9], in test [11], in [12], in test [17] and in [14] was inactive. Moreover, the result in test [15] and in test [16] was inactive.
Consider `Nc1ccc([N+](=O)[O-])cc1Cl`, for which the call in [1], in test [18], in test [3], in test [4], in test [6] and in [7] was inactive. The result in test [8], in test [9], in test [10], in test [11], in test [12] and in test [17] was inactive. Further, the outcome in [14], in [15] and in test [16] was inactive.
Consider `CCCCN(CCCC)SN(C)C(=O)Oc1cccc2c1OC(C)(C)C2`, for which the outcome in test [1], in test [4], in test [9], in test [12], in test [15] and in [16] was inactive. Moreover, the AC50 in test [18] is 68.3 µM (active); in test [3], 22.9 µM (active); in [6] it was 26 µM (active); in [7], 29.8 µM (active); in test [8], 36.4 µM (active); in test [11], 29.5 µM (active). In addition, the results for the AC50 in test [17], in [13] and in test [14] were 37.5 µM (active), 20.2 µM (active) and 27.2 µM (active), respectively.

The AC50 is the concentration giving half of the maximal activity seen.

For the origin of these results see PubChem BioAssay (EPA / NIEHS).
